# What was measured:
# Assay in all cases: universal protein binding microarray (PBM); transcription factors of Arabidopsis thaliana; high values mean tight binding
# GST-ANAC092(1-176) = target: T1, GST-ANAC092(1-176) (Arabidopsis thaliana, UniProt Q9FKA0 1-176); details: protein: recombinant; tags: GST; chain copies: 2; dsDNA, one strand shown
# T1 sequence: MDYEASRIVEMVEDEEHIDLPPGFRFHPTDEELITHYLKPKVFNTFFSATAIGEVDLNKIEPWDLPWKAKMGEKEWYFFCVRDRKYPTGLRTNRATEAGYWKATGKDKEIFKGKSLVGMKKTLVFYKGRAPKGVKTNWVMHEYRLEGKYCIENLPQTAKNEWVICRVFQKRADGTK
# In short: (§1)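 GST-tagged NAC-domain, full-length or DNA-binding-domain proteins were induced in cells, with zinc acetate added for zinc-finger proteins. They were purified on glutathione–Sepharose 4B and quantified by A280 or anti-GST western blot. Each was applied at 200 to 500 nM final, in duplicate, to custom all-10-mer Agilent 4 × 180K arrays made double-stranded by primer extension, with gapped and ungapped 8-mers scored. Binding is the normalised enrichment score (E-score).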
# GST-ANAC019 NAC domain = target: T2, GST-ANAC019 NAC domain (Arabidopsis thaliana, UniProt Q9C932 14-162); details: protein: recombinant; tags: GST; chain copies: 2; dsDNA, one strand shown
# T2 sequence: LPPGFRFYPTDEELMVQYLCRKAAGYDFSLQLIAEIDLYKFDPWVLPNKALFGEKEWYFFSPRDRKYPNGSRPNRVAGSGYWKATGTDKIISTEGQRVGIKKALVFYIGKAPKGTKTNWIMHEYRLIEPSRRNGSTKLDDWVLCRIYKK
# In short: as §1
# GST-ANAC055(1-171) = target: T3, GST-ANAC055(1-171) (Arabidopsis thaliana, UniProt Q9LDY8 1-171); details: protein: recombinant; tags: GST; chain copies: 2; dsDNA, one strand shown
# T3 sequence: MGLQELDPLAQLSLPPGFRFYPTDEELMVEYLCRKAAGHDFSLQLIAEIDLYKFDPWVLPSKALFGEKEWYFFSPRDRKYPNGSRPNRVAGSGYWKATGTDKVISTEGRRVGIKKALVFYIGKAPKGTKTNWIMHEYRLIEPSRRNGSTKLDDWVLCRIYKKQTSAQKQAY
# In short: as §1
# GST-ATAF1 NAC domain = target: T4, GST-ATAF1 NAC domain (Arabidopsis thaliana, UniProt Q39013 7-158); details: protein: recombinant; tags: GST; chain copies: 2; dsDNA, one strand shown
# T4 sequence: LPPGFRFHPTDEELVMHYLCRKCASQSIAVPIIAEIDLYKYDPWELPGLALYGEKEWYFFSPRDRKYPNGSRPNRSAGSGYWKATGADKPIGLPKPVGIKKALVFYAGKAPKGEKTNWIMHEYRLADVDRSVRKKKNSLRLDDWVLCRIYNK
# In short: as §1
# [1] = target: T5, GST-ANAC092(1-285) full length (Arabidopsis thaliana, UniProt Q9FKA0 1-285); details: protein: recombinant; tags: GST; chain copies: 2; dsDNA, one strand shown
# T5 sequence: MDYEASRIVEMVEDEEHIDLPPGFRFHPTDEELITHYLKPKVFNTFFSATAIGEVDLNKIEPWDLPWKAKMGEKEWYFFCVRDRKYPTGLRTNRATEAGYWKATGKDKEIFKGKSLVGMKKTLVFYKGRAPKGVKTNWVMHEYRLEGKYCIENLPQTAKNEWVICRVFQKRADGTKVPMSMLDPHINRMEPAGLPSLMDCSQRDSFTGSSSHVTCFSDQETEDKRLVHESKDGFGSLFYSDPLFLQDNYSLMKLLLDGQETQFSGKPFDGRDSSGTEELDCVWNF
# In short: as §1
# GST-NAP(1-166) = target: T6, GST-NAP(1-166) (Arabidopsis thaliana, UniProt O49255 1-166); details: protein: recombinant; tags: GST; chain copies: 2; dsDNA, one strand shown
# T6 sequence: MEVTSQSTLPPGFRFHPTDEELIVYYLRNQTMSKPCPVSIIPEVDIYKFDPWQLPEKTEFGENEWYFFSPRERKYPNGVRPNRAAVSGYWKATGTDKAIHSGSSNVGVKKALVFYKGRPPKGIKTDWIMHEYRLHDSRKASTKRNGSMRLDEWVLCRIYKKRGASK
# In short: as §1
# GST-NST2(1-184) = target: T7, GST-NST2(1-184) (Arabidopsis thaliana, UniProt Q9M274 1-184); details: protein: recombinant; tags: GST; chain copies: 2; dsDNA, one strand shown
# T7 sequence: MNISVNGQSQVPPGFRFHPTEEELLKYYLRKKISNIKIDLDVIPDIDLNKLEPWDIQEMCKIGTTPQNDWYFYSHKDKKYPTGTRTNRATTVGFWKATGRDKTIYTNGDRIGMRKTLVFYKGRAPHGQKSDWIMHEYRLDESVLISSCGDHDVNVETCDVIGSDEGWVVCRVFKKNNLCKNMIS
# In short: as §1
# GST-NTL8 NAC domain = target: T8, GST-NTL8 NAC domain (Arabidopsis thaliana, UniProt Q9XIN7 14-156); details: protein: recombinant; tags: GST; chain copies: 2; dsDNA, one strand shown
# T8 sequence: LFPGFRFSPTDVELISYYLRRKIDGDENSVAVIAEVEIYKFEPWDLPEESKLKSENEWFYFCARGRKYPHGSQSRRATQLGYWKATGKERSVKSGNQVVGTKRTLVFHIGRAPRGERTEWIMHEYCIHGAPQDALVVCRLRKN
# In short: as §1
# GST-SND1(1-203) = target: T9, GST-SND1(1-203) (Arabidopsis thaliana, UniProt Q9LPI7 1-203); details: protein: recombinant; tags: GST; chain copies: 2; dsDNA, one strand shown
# T9 sequence: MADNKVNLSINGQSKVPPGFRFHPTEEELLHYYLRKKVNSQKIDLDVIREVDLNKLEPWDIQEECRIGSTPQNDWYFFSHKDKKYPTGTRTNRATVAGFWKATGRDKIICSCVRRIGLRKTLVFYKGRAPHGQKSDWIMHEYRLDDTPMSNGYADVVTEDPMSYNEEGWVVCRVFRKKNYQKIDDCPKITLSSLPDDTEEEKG
# In short: as §1
# GST-VND3 NAC domain = target: T10, GST-VND3 NAC domain (Arabidopsis thaliana, UniProt Q9FH59 12-162); details: protein: recombinant; tags: GST; chain copies: 2; dsDNA, one strand shown
# T10 sequence: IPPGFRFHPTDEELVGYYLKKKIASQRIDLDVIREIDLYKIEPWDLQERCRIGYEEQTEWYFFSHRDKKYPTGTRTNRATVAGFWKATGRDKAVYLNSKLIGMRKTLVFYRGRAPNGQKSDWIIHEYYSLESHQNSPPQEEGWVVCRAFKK
# In short: as §1
# GST-VND7 NAC domain = target: T11, GST-VND7 NAC domain (Arabidopsis thaliana, UniProt Q9C8W9 9-158); details: protein: recombinant; tags: GST; chain copies: 2; dsDNA, one strand shown
# T11 sequence: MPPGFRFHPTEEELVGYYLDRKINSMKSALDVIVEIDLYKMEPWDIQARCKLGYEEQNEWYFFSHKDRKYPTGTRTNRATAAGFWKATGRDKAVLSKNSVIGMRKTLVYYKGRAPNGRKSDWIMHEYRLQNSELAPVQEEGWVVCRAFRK
# In short: as §1
# GST-NTL6(1-168) = GST-NTL6(1-168) (Arabidopsis thaliana, UniProt Q9SCK6 1-168); details: protein: recombinant; tags: GST; chain copies: 2; dsDNA, one strand shown
# In short: as §1
# GST-WRKY1(266-371) = GST-WRKY1(266-371) (Arabidopsis thaliana, UniProt Q9SI37 266-371); details: protein: recombinant; tags: GST; dsDNA, one strand shown
# In short: as §1
# Chain of GST-WRKY1(266-371) (Q9SI37 266-371): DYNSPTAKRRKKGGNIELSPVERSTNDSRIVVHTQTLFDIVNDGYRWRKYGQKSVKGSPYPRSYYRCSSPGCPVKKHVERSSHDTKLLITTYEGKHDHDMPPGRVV
# Chain of GST-NTL6(1-168) (Q9SCK6 1-168): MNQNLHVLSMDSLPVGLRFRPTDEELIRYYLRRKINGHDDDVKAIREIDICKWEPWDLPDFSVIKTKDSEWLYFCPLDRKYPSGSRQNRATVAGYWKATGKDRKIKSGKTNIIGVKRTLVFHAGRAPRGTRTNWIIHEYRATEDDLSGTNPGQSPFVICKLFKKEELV
Sequence,binding signal (GST-ANAC092(1-176)) [E-score],binding signal (GST-ANAC019 NAC domain) [E-score],binding signal (GST-ANAC055(1-171)) [E-score],binding signal (GST-ATAF1 NAC domain) [E-score],binding signal [1] [E-score],binding signal (GST-NAP(1-166)) [E-score],binding signal (GST-NST2(1-184)) [E-score],binding signal (GST-NTL8 NAC domain) [E-score],binding signal (GST-SND1(1-203)) [E-score],binding signal (GST-VND3 NAC domain) [E-score],binding signal (GST-VND7 NAC domain) [E-score],binding signal (GST-NTL6(1-168)) [E-score],binding signal (GST-WRKY1(266-371)) [E-score]
CGTACGCA,0.392,0.359,0.328,0.291,0.433,0.365,0.24,0.0905,0.32,0.378,0.341,–,–
CCTTACCC,–,–,–,–,0.0872,–,–,0.404,0.167,0.0668,0.0637,0.366,–
CTTCCTTA,0.158,0.0721,–,–,0.104,–,0.151,0.223,0.21,0.0785,–,0.447,0.0845
AAGGTCAA,0.138,–,0.106,0.146,0.0845,–,0.0822,0.0854,0.144,0.101,–,0.252,0.484
AATTACGC,0.17,–,0.155,0.18,0.243,0.144,0.199,–,0.428,0.119,0.13,–,–
ACGCTACC,0.455,0.118,–,0.144,0.48,0.0969,0.34,–,0.475,0.0872,0.181,–,–
GCACGCTA,0.445,0.207,0.117,–,0.474,–,0.173,–,0.409,0.111,0.0845,–,–
ATACGCCA,0.455,–,0.22,0.331,0.455,0.201,0.283,0.0758,0.398,0.192,0.247,–,–
ACGTTACA,0.354,–,0.157,0.244,0.404,0.23,0.222,–,0.362,0.217,0.153,–,–
GTAACGTA,0.451,0.367,0.189,0.322,0.467,0.315,0.321,0.13,0.489,0.338,0.402,–,–
ACGTTACG,0.389,0.302,0.299,0.268,0.441,0.341,0.287,0.13,0.44,0.333,0.39,–,–
TTAAGAAA,0.151,–,0.0935,0.195,0.227,–,0.142,0.273,0.367,0.0817,–,0.461,0.116
AGTTGACG,0.0881,0.0919,0.0862,0.213,–,0.0554,0.107,–,0.198,0.0565,–,–,0.43
AGCGTAAA,0.223,0.0508,–,0.12,0.241,0.126,0.244,–,0.413,0.15,0.119,–,–
GGTCAAAA,0.0966,–,0.0727,–,–,–,–,0.116,0.123,0.0741,–,0.101,0.478
CTTTACGC,0.294,0.0905,–,–,0.302,0.081,0.193,–,0.408,0.0839,0.137,–,–
TTGACCAA,0.232,0.063,0.0923,0.066,0.226,–,–,–,0.0845,0.0958,–,–,0.491
TTAAGGAA,0.11,–,0.0521,0.0827,0.131,–,0.139,0.293,0.39,0.24,–,0.48,0.0668
CACGCTAC,0.46,0.167,0.0982,0.167,0.476,–,0.298,–,0.441,0.0671,0.135,–,–
ATTTCTTA,–,–,0.0799,0.19,0.185,–,0.126,–,0.225,0.0914,0.148,0.409,–
ACGCCATC,0.421,–,0.098,0.0609,0.453,0.171,0.237,–,0.41,0.125,0.108,–,–
CAAAAGTC,0.0755,–,0.138,0.222,0.112,–,0.252,–,0.133,0.141,–,0.0864,0.432
ACGGAACC,0.361,0.454,0.446,0.38,0.4,0.461,0.12,0.172,0.235,0.382,0.435,–,–
CAGTCAAC,0.0753,–,–,0.084,–,–,–,–,0.0832,0.0605,–,–,0.491
AATACTTA,–,0.135,0.162,0.254,0.104,–,0.0916,0.0845,0.0985,0.187,0.0602,0.405,–
AGTCAAAC,–,0.0687,0.103,0.109,–,0.0582,0.0701,0.07,0.126,0.103,–,0.0896,0.491
AAGTCAGA,0.0562,0.0582,0.073,–,0.14,–,0.132,–,0.0642,0.166,–,0.0583,0.455
GTACGCGA,0.245,–,0.0563,0.234,0.4,0.188,0.129,–,0.288,0.11,0.133,–,–
ATGCCGTA,0.373,0.395,0.355,0.385,0.41,0.36,0.117,0.0526,0.307,0.412,0.432,–,–

# From PMC4081100, “A DNA-binding-site landscape and regulatory network analysis for NAC transcription factors in Arabidopsis thaliana”
